Consider 40 compounds from PubChem BioAssay (NCATS).

Several values for one entry are separate records, joined by “and”; a condition that tells them apart may be missing. Equal values may be shown once. Unmarked numbers belong to inactive results. Records with an inconclusive call do not appear. Activity calls are given as the source filed them. Unless noted, the call rests on the fitted dose curve; in most records, active means well fitted curve in the direction sought with a large enough effect; inconclusive means small, poorly fitted or top-dose-only effect, or another doubt; inactive means no such curve, though single readings can be large; an effect the other way counts as inactive or inconclusive.

Experiment [1] in a line: S16 Schwann cell viability assay (CellTiter-Glo assay) (AID 624031). Further: nearly all actives have a fitted effect of over 70% in size. Further: potency means the concentration at half of the fitted maximal effect. To be noted: S16 rat Schwann cells viability, 24 h; series mostly up to 57.5 µM. The method in brief:
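Native S16 Schwann cells (rat), serum-containing medium, overnight attachment then 24 h drug exposure at 37 °C/5% CO2. CellTiter-Glo ATP signal; normalized to cell-free and vehicle wells.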
On the technique in general: ATP-based viability assays read luminescence as a measure of living cells.

Experiment [2] is described as follows: S16 Schwann cell PMP22 intronic element firefly luciferase assay (AID 624032). Further: nearly all actives have a fitted effect of over 30% in size. Further: potency means the concentration at half of the fitted maximal effect. The settings on record: S16 rat Schwann cells, PMP22 element FLuc, 24 h; series mostly up to 57.5 µM. The method in brief: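 Rat S16 Schwann cells stably carrying a PMP22 intronic element-driven Fluc reporter were seeded overnight, then exposed to compounds for 24 h at 37 °C. Luminescence was normalized to PTC124 (positive control) and DMSO (0% activity).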

A short description of experiment [3]: S16 Schwann cell PMP22 intronic element beta-lactamase assay (AID 624044; calls by dose curve;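 further: 0% = DMSO and -100% = potassium clavulanate positive control; nearly all actives have a fitted effect of over 15% in size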). To be noted: S16 rat Schwann cells, PMP22 element beta-lactamase FRET, 24 h; series mostly up to 38.3 µM. The method in brief:
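Rat S16 Schwann cells with beta-Lac driven by a PMP22 intronic element, compound-treated 24 h at 37 °C. LiveBLAzer FRET B/G read: 460 nm normalized to potassium clavulanate vs DMSO; 535 nm FRET as viability; concentration-effect curves classified.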

A short description of experiment [4]: qHTS assay for small molecule agonists of the antioxidant response element (ARE) signaling pathway (AID 651741; active means well fitted activation curve with a large enough effect in the signal ratio; the % refers to the signal ratio; further: potency means the concentration at half of the fitted maximal effect; on activation: % of control where 0% means no effect). The settings on record: HepG2 ARE-bla reporter, beta-lactamase FRET ratio, 16 h; series mostly up to 96 µM. The method in brief: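 Compounds in DMSO are pinned onto HepG2 ARE-bla cells (2,000/well) that were preincubated 5 h; plates stay 16 h at 37 C, then beta-lactamase activity is detected with LiveBLAzer B/G substrate by fluorescence.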
Background: In qHTS, concentration-response curves come from the screen itself.

Experiment [5] in a line: qHTS assay for small molecule activators of the p53 signaling pathway (AID 651743; active means well fitted activation curve with a large enough effect in the signal ratio, not every such curve was filed as active; the % refers to the signal ratio; further: % of control where 0% means no effect). To be noted: HCT-116 p53RE-bla, beta-lactamase FRET ratio, 16 h; activation: hits give high values. The essentials: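 Cell-based beta-lactamase reporter (p53 response elements, HCT-116 background). After a 5-hour preincubation, cells received compound for 16 hours at 37 C; substrate development ran 2 hours at room temperature.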

The nature of experiment [6]: qHTS assay for small molecule activators of the nuclear factor-kappa B (NF-kB) signaling pathway (AID 651749; active means well fitted activation curve with a large enough effect in the signal ratio; the % refers to the signal ratio; further: % of control where 0% means no effect). The settings on record: NF-kB-bla ME-180 cells, beta-lactamase FRET ratio, 16 h; hits give high values. The essentials: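 Screening used 2,000 ME-180 reporter cells per well exposed to pinned compound (23 nL) or DMSO; after 16 hr at 37C, beta-lactamase expression under NF-kB control was assessed through FRET.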

Experiment [7] in a line: qHTS assay for small molecule disruptors of the mitochondrial membrane potential - 1 hr assay (AID 651754; calls by dose curve; further: nearly all actives have a fitted effect of over 35% in size; further: potency means the concentration at half of the fitted maximal effect). To be noted: series mostly up to 92.2 µM. The essentials:
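HepG2, 2,000 cells/well, overnight attachment; cpd or DMSO 1 hr, 37C/5% CO2; Mito-MPS dye 30 min, 37C; fluorescence monomer (490/535) and aggregate (540/590).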

Experiment [8] can be described thus: qHTS assay for small molecule disruptors of the mitochondrial membrane potential - 5 hr assay (AID 651755; calls by dose curve; further: nearly all actives have a fitted effect of over 40% in size; further: potency means the concentration at half of the fitted maximal effect). The settings on record: JC-1-type ratio dye; series mostly up to 92.2 µM. The essentials:
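HepG2 cells, attached overnight at 37C, were exposed to compound or DMSO for 5 hr at 37C, 5% CO2. Mito-MPS dye was then added for 30 min, and fluorescence read at 490/535 nm (monomers) and 540/590 nm (aggregates).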

Experiment [9] addresses Tumor necrosis factor (Homo sapiens) (UniProt P01375). The experiment is described as follows: qHTS assay to identify small molecules that stimulate Tumor Necrosis Factor-alpha (TNF-alpha) secretion (AID 651757; active means well fitted curve in the direction sought with a large enough effect in the signal ratio; the % refers to the signal ratio; further: 0% is about no effect). To be noted: Human cells, HTRF 665/615 ratio; series mostly up to 92.2 µM. The method in brief: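 Read-out is HTRF, a TR-FRET sandwich of cryptate- and XL665-labeled anti-TNF-alpha antibodies detecting cytokine secreted by THP-1 cells. Cells had been incubated with test compounds at 37 C for 17 hrs beforehand.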

A short description of experiment [10]: qHTS of Trypanosoma Brucei Inhibitors: LOPAC Validation (AID 624147). Further: 0% is about no effect. To be noted: purified enzyme assay, luminescence, 45 min; series mostly up to 57.5 µM. The method in brief: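 In this concentration-response screen, enzyme-free wells defined baseline while DMSO plates tracked drift. Each reaction combined TbPYK, substrate, compound and 130 uM ADP for 45 min at room temperature. Kinase-Glo Plus luminescence gave the signal.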

Experiment [11] deals with Glucagon-like peptide 1 receptor (Homo sapiens) (UniProt P43220). Briefly: qHTS of GLP-1 Receptor Agonists: LOPAC Validation (AID 624148).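 Further: 0% is about no effect; higher luminescence signal means agonism.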 The settings on record: GLP-1R agonist cell assay; series mostly up to 46.1 µM. The essentials:
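HEK293 cells stably co-expressing a cAMP-responsive luciferase reporter and a hypersensitive GLP-1R were plated 12 h at 37 °C and exposed to compounds for 4-6 hr at 37 °C, 5% CO2. Luminescence was read 12 min after adding detection reagent.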

Experiment [12] in a line: qHTS of Nrf2 Activators: LOPAC Validation (AID 624149). Further: 0% is about no effect. The settings on record: Nrf2/ARE reporter cell assay; series mostly up to 46.1 µM. The essentials: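 Luminescence read-out of ARE-luciferase activation: AREc32_Fluc cells treated with compounds for 24 hr at 37 deg C, then lysed with Steady-Glo for 30 min at room temperature before reading.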
Experiment [13] is described as follows: HTS Assay for Allosteric Antagonists of the Human D2 Dopamine Receptor: Hit Validation in HTRF (AID 624455).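 Further: stable D1 dopamine receptor cell line scored for blocking the D1 response; on the % scale 0 is the no-effect control and ±100 the full control effect.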 The settings on record: Cells stably expressing D1 dopamine receptor, inhibition mode; series mostly up to 46.1 µM. The essentials:
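First, antagonism was screened by calcium flux in a force-coupled, inducible Hek293 Trex D2 line challenged with EC80 dopamine. Hits then went into an HTRF assay in cells stably expressing D1, testing inhibition of the D1 response.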
On the technique in general: In TR-FRET formats the signal depends on donor and acceptor labels being close together.

Sequence of Tumor necrosis factor (Homo sapiens) (P01375 whole entry, looked up): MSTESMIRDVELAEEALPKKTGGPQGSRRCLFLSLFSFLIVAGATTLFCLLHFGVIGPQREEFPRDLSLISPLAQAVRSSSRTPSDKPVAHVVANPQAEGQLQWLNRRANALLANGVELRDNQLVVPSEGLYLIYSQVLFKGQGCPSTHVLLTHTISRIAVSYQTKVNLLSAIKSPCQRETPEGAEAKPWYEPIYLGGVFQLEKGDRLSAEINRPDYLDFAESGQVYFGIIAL
Sequence of Glucagon-like peptide 1 receptor (Homo sapiens) (P43220 whole entry, looked up): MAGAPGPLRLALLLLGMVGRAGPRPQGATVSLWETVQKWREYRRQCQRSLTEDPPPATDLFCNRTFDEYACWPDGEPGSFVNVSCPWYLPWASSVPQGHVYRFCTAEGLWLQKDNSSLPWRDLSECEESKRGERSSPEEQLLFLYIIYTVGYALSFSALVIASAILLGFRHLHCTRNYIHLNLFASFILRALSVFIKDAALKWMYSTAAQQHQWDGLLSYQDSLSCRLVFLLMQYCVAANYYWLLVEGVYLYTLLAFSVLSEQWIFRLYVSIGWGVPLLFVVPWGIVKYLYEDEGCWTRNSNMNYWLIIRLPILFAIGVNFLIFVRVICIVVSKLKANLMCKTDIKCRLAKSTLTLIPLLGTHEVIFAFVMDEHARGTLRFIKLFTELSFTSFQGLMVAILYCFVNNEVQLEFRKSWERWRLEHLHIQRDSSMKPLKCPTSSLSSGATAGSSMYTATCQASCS

In the case of `NCCc1cc(O)c(O)cc1O`, the Potency entry in experiment [1], in [2] and in [3] was “inactive” each time.

As to `CC(C)(C)NCC(O)c1cc(Cl)c(N)c(Cl)c1` (stereo not given), the Potency entry in [1] was “inactive”.

For the compound `CN1CCc2cccc3c2[C@H]1Cc1ccc(O)c(O)c1-3`, in experiment [1], the Potency is 32.2 µM (active).

With `CN1C(=S)CN=C(c2ccccc2)c2cc(Cl)ccc21`, the Potency result in experiment [1], in experiment [2] and in experiment [3] was “inactive” each time.

As to `CC(C)(N)Cc1ccc(Cl)cc1`, the Potency result in [1] and in [2] was “inactive” in each case.

For `CN1CCN(C(=O)O[C@H]2c3nccnc3C(=O)N2c2ccc(Cl)cn2)CC1`, the Potency entry in [1] and in [2] was “inactive” each time.

For the compound `CCC(C(N)=O)N1CCCC1=O` (stereo not given), the Potency result in [1] and in [2] was “inactive” each time.

Take `CN(C)CCc1ccc(O)cc1`: the Potency result in [1] and in [2] was “inactive” in each case.

Consider `CCOP(=S)(OCC)Oc1cc(C)nc(C(C)C)n1`, for which the Potency entry in experiment [1], in experiment [2], in [3], in [4], in experiment [7] and in experiment [8] was “inactive” in each case. Also, the activation in experiment [5] is -0.592% and 3.54%; in experiment [6], -0.534% and -0.189%. Also, in experiment [9], the result was inactive.

As to `CC[N+]1(C)CCCC(OC(=O)C(O)(c2ccccc2)c2ccccc2)C1` (stereo not given), the Potency result in experiment [1] was “inactive”.

As for `CC(=O)[C@H]1CC[C@H]2[C@@H]3CC[C@H]4C[C@](C)(O)CC[C@]4(C)[C@H]3CC[C@]12C`, the Potency result in [1], in experiment [2], in experiment [3] and in experiment [13] was “inactive” in each case. The compound was classed as inactive in experiment [10], in experiment [11] and in experiment [12].

Consider `CC1NCCOC1c1ccccc1` (stereo not given), for which the Potency entry in experiment [1] and in experiment [2] was “inactive” throughout.

For the compound `CC(C)CC(N(C)C)C1(c2ccc(Cl)cc2)CCC1` (stereo not given), the Potency entry in [1], in experiment [2] and in [3] was “inactive” in each case.

Turning to `NP(N)(=O)NC(=O)c1ccc(F)cc1`, the Potency entry in experiment [1] and in experiment [2] was “inactive” in each case.

Consider `CC[C@@H](CO)NC(=O)[C@@H]1C=C2c3cccc4c3c(cn4C)C[C@H]2N(C)C1`, for which the Potency entry in experiment [1], in experiment [2] and in experiment [3] was “inactive” in each case. The compound was called inactive in experiment [11] and in experiment [12].

On to `Cc1ccc(-c2nc3ccc(C)cn3c2CC(=O)N(C)C)cc1`, for which the Potency entry in experiment [1], in [2] and in experiment [3] was “inactive” throughout.

As for `Cc1ncc(CNC(=O)N(CCCl)N=O)c(N)n1`, the Potency result in [1], in experiment [2], in experiment [3] and in experiment [13] was “inactive” throughout. In addition, the result in experiment [10], in experiment [11] and in experiment [12] was inactive.

As for `FC(F)(F)c1cccc(C2=CCN(CCc3ccc4ccccc4c3)CC2)c1`, the Potency result in experiment [1] and in [2] was “inactive” each time.

With `CCC(COC(=O)c1cc(OC)c(OC)c(OC)c1)(c1ccccc1)N(C)C` (stereo not given), the Potency result in experiment [1], in experiment [2] and in [3] was “inactive” throughout.

Take `CC(C)=CC1C(C(=O)OCc2cccc(Oc3ccccc3)c2)C1(C)C` (stereo not given): the Potency entry in [1], in [2] and in experiment [3] was “inactive” each time.

`C=C1CC[C@@]2(O)[C@H]3Cc4ccc(O)c5c4[C@@]2(CCN3CC2CC2)[C@H]1O5`: the Potency entry in [1] and in [2] was “inactive” in each case.

For `Cc1cccc(C)c1NC1=NCCCS1`, the Potency entry in [1], in experiment [2], in experiment [3] and in experiment [13] was “inactive” each time. The call in [10], in experiment [11] and in experiment [12] was inactive.

Consider `Cc1ccc(S(=O)(=O)N[C@@H](CCCCN)C(=O)CCl)cc1`, for which the Potency entry in experiment [1], in experiment [2], in [3] and in experiment [13] was “inactive” each time. Besides, the compound was classed as inactive in experiment [10], in [11] and in experiment [12].

Consider `C#CCOC(C(=O)OCCN(C)C)(c1ccccc1)c1ccccc1`, for which the Potency entry in [1], in experiment [2] and in experiment [3] was “inactive” each time.

`CCOC(=O)C1(c2ccccc2)CCN(CCC(C#N)(c2ccccc2)c2ccccc2)CC1`: the Potency result in [1] was “inactive”.

Consider `CC[N+](CC)(CC)CC`, for which the Potency entry in experiment [1] was “inactive”.

Regarding `O=[N+]([O-])c1cc([As](=O)(O)O)ccc1O`, the Potency result in experiment [1], in experiment [2] and in experiment [3] was “inactive” throughout.

`COc1ccccc1N1CCNCC1`: the Potency result in experiment [1], in [2], in [3] and in [13] was “inactive” each time. Moreover, the outcome in experiment [10], in [11] and in [12] was inactive.

`CC(C)NCC(O)c1ccccc1Cl` (stereo not given): the Potency result in experiment [1] and in [2] was “inactive” throughout.

As for `CCCC1CCCCN1` (stereo not given), the Potency entry in experiment [1] and in experiment [2] was “inactive” in each case.

`CCN(C(C)=O)c1cccc(-c2ccnc3c(C#N)cnn23)c1`: the Potency result in experiment [1] and in experiment [2] was “inactive” throughout.

As to `CCN(CC)CCN1C(=O)CN=C(c2ccccc2F)c2cc(Cl)ccc21`, the Potency result in experiment [1], in experiment [2] and in [3] was “inactive” throughout.

For `Oc1ccc(Cl)cc1Cc1ccccc1`, the Potency entry in experiment [1], in experiment [2] and in [3] was “inactive” throughout. For the same compound, the Potency in experiment [4] was 54.5 µM (active) and 42.2 µM (active); in [7] it was 18.8 µM (active); in [8], 21.1 µM (active). Further, the activation in [5] was -3.88% and -4.49%; in experiment [6], -0.62% and 0.873%. The result in experiment [9] was inactive.

For `CC1OC(C)OC(C)O1` (stereo not given), the Potency result in experiment [1], in [2] and in experiment [3] was “inactive” in each case.

On to `O=C(NC(O)C(Cl)(Cl)Cl)NC(O)C(Cl)(Cl)Cl` (stereo not given), for which the Potency result in [1] and in [2] was “inactive” in each case.

On to `O=P1(NCCCl)OCCCN1CCCl` (stereo not given), for which the Potency result in experiment [1], in [2] and in [3] was “inactive” in each case.

For `CC(=O)Nc1cc([As](=O)(O)O)ccc1O`, the Potency result in [1] and in experiment [2] was “inactive” throughout.

For the compound `Clc1cccc(N2CCNCC2)c1`, the Potency entry in [1] and in experiment [2] was “inactive” throughout.

In the case of `CCN(CC)CCOC(=O)C(O)(c1ccccc1)c1ccccc1`, the Potency entry in experiment [1] and in experiment [3] was “inactive” in each case.

As for `NCC(O)c1ccc(O)cc1` (stereo not given), the Potency result in experiment [1] and in experiment [4] was “inactive” in each case. Further, in experiment [2], the Potency is 16.1 µM (active). In addition, the compound was classed as inactive in experiment [10], in experiment [11], in experiment [12] and in experiment [9]. Further, the values for the activation in [5] and in [6] were -5.43% and -2.66%, respectively.
